# Reference: paper PMC5540273 (PLoS ONE, 2017)
# Columns and labels:
# Settings in all cases: concentration: 1 μM, replicates: in singlicate; n = 1
# MLK1 = system: T1, MLK1
# T1 construct: gene MAP3K9
# MLK2 = system: MLK2
# MLK3 = system: MLK3
# MRCKA = system: MRCKA
# MRCKB = system: T2, MRCKB
# T2 construct: gene CDC42BPB
# MST1R = system: MST1R
# MST1 = system: T3, MST1
# T3 construct: gene STK4
# MST2 = system: T4, MST2
# T4 construct: gene STK3
# MST3 = system: T5, MST3
# T5 construct: gene STK24
# MST4 = system: MST4
# 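Note: KINOMEscan kinase panel screen.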
Compound,%Inh (MLK1) [%],%Inh (MLK2) [%],%Inh (MLK3) [%],%Inh (MRCKA) [%],%Inh (MRCKB) [%],%Inh (MST1R) [%],%Inh (MST1) [%],%Inh (MST2) [%],%Inh (MST3) [%],%Inh (MST4) [%]
Cl.Cl.NCC(NC(=O)c1cc(-c2cccnc2)c(-c2ccnc3[nH]ccc23)s1)c1ccccc1 (stereo not drawn) [GSK1323434],0,0,48,39,35,84,0,8,0,15
Cc1cccc(Nc2nc(N[C@H]3CCCC[C@H]3N)ncc2C(N)=O)c1.Cl [GSK986310],85,40,76,13,0,44,34,0,52,34
CN(C)CCNS(=O)(=O)c1ccc(-c2ccnc3[nH]ccc23)cc1 [GSK977620],3,24,0,4,46,27,17,9,0,0
Cc1ccc(-c2ccc3occ(-c4ccc(S(C)=O)cc4)c3c2)nn1 (stereo not drawn),0,10,0,0,0,0,0,0,0,0
COc1cccc(NC(=O)NCCNc2ccnc(Nc3ccc(F)cc3)n2)c1 [GSK1379879],0,0,0,34,3,37,0,15,0,0
CCOc1nccc(-c2c(-c3ccc(F)cc3)ncn2C2CCNCC2)n1 [SB-249175],3,14,15,0,26,0,0,0,13,11
CN(c1ccc(NC(=O)N2CCN(CCCN3CCOCC3)CC2)cc1)c1ccnc(Nc2ccc(CS(C)(=O)=O)cc2)n1.Cl [GW830899],13,29,1,19,15,0,0,0,0,0
COC(=O)Nc1nc2cc(Oc3ccc(NC(=O)Nc4cccc(SC)c4)cc3)ccc2[nH]1.Cl [GW697999],0,0,0,14,0,29,4,0,0,0
O=C(Nc1n[nH]c2nc(-c3cccc(O)c3)ccc12)C1CC1 [SB-711805],0,13,3,0,0,0,0,0,0,0
